About 20,000 (21%) of roughly 96,000 compounds were called active. A selection follows. Unmarked numbers belong to inactive results.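 How the source made its calls: active means CYP2C19 inhibition above a set limit at 5 µM in the primary screen (cut at about 50% in these data); inactive means the rest.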
Each compound was assayed against Cytochrome P450 2C19 (Homo sapiens) (UniProt P33261) (assay: blockers of cytochrome P450 2C19 activity – biochemical, luminescence, ADME assay, primary screen (AID 778;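 further: plate controls were negative control wells for no effect and 2.5 mM tranylcypromine positive control for full effect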)). Details: CYP2C19 Supersomes, luciferin-H EGE luminescence, 30 min; at 5 µM; active compounds read high.
Cytochrome P450 2C19 (Homo sapiens), sequence (P33261 whole entry, looked up): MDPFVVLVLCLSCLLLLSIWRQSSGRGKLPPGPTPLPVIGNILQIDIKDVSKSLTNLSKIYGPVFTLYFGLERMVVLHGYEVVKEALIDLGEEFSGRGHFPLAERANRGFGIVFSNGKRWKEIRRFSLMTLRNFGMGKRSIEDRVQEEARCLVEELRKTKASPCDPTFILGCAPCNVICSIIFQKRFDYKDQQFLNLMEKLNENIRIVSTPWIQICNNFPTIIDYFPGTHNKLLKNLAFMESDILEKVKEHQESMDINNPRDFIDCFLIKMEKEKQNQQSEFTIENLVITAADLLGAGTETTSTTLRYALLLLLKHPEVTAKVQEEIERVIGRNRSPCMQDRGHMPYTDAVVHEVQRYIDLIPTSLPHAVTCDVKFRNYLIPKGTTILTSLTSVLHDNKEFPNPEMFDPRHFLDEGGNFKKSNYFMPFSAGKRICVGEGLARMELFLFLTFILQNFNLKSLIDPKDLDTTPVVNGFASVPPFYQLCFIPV
With `COc1ccccc1CNC(=O)CCCNS(=O)(=O)c1cccc2nsnc12` the inhibition was 7.7%. `O=C(Nc1ccccc1)c1ccccc1NC(=O)C(F)(F)F` gave an inhibition of 33.4%. For `O=C1c2ccccc2C(=O)N1CCC(c1ccccc1)c1ccco1` (stereo not drawn), the inhibition was 22.9%. In the case of `O=C1c2ccccc2C(Nc2ccc3c(c2)OCCO3)N1Cc1ccco1` (stereo not drawn), the inhibition is reported as 72.9% (active). `COc1ccccc1N1CC(C(=O)Nc2ccc(S(=O)(=O)N3CCOCC3)cc2)CC1=O` (stereo not drawn) gave an inhibition of -1.1%. With `O=C(Nc1cccc2ccccc12)N1CCN(Cc2ccc3c(c2)OCO3)CC1` the inhibition was 35.2%. `C=CCSc1nc2ccccc2[nH]1` was tested, and the inhibition was 66% (active). `Cc1cccc(NC(=O)c2ccc(OCC(=O)NCc3ccccc3)cc2)c1C` was tested, and the inhibition was -8%. In the case of `CCNc1nc(SCCOc2ccccc2)nc(N(C)C)n1`, the inhibition is reported as 12.3%. Compound `Cn1c(SCC(=O)NC2CCCCC2)nnc1-c1cc2ccccc2o1` has an inhibition of 44.2%. Compound `COc1ccc(-n2ncc3c(N4CCCc5ccccc54)ncnc32)cc1` has an inhibition of 12.3%. `N#C/C=C1\Sc2ccccc2C(=O)N1CC(=O)N1CCN(S(=O)(=O)c2ccccc2)CC1` gave an inhibition of -22.8%. `Cc1noc(C)c1CSc1nc2cc(S(=O)(=O)N3CCOCC3)ccc2o1` was tested, and the inhibition was 63.9% (active). In the case of `Cc1nn(C)c(Oc2ccccc2)c1[N+](=O)[O-]`, the inhibition is reported as 64% (active). `CC(C)CC(=O)Nc1cc(C(F)(F)F)ccc1N1CCOCC1` gave an inhibition of 32.1%. In the case of `CCCCNC(=O)C1CCCN(S(=O)(=O)c2ccc(S(=O)(=O)NCC(C)C)cc2)C1` (stereo not drawn), the inhibition is reported as 6.5%. `Cc1cccc(C)c1-n1c(C)cc(/C=C2\C(=O)NN(c3ccccc3)C2=O)c1C` was tested, and the inhibition was 36.4%. `Cn1c(=O)c2c(ncn2CC(COCc2ccccc2Cl)OCc2ccccc2Cl)n(C)c1=O` (stereo not drawn) gave an inhibition of 49.2%. For `Cc1c(NC(=O)/C=C/C(=O)O)cccc1[N+](=O)[O-]`, the inhibition was 26.2%. `C=CCn1c(CSc2nc3ccccc3s2)nnc1SCC(=O)NCc1ccco1` gave an inhibition of 24.8%. `O=C(CSC1=Nc2ccccc2C2=NC(CC(=O)NCc3ccco3)C(=O)N12)NCc1ccco1` (stereo not drawn) showed an inhibition of 10.6%. Compound `COc1c(Cl)cc(C(=O)Nc2ccc(Cl)cn2)cc1Cl` has an inhibition of 3.2%. `CCCC(=O)C1=C(N(C)c2ccccc2)CC(C)(C)C(C(=O)OC)C1=O` (stereo not drawn) gave an inhibition of 14.5%. With `O=C(Cn1cnc2ccccc2c1=O)NCC1COc2ccccc2O1` (stereo not drawn) the inhibition was 22.7%. With `CCCCCCC(=O)Nc1nc(C)c(-c2csc(Nc3cc(Cl)ccc3OC)n2)s1` the inhibition was -7.7%. `CCOc1ccccc1C(=O)NCCCn1ccnc1` was tested, and the inhibition was 93.4% (active). Work on `Oc1ccc(-c2onc3ccc(Cl)cc23)cc1` yielded an inhibition of 19%. `Cc1cccc(OCCCC(=O)Nc2ccc(S(=O)(=O)N3CCCC3)cc2)c1` was tested, and the inhibition was 50.1% (active). `CC(C)CCOc1ccc(C(=O)C[N+]2(C)CCOCC2)cc1` was tested, and the inhibition was 12%. `O=[N+]([O-])c1ccc(Oc2ccc(F)cc2Br)c2ccncc12` was tested, and the inhibition was 31%. `CCOC(=O)CSC1=C(C#N)C(c2sccc2C)CC(=O)N1` (stereo not drawn) was tested, and the inhibition was 22.9%. With `Cc1cc2c(=O)n(C)c(SCC(=O)c3cc4ccccc4o3)nc2s1` the inhibition was 85.9% (active). Compound `Cc1nn(C)c(C)c1S(=O)(=O)N1CCc2ccccc21` has an inhibition of 43.3%. In the case of `COc1ccc(N(CCC#N)S(=O)(=O)c2ccc(Cl)cc2)cc1`, the inhibition is reported as 49.6%. In the case of `Cc1nc2nc(CSc3nc4ccccc4s3)cc(=O)n2[nH]1`, the inhibition is reported as -9.6%. For `O=c1c2c(nc3n1CCCCC3)sc1c(O)cccc12`, the inhibition was 72.2% (active). In the case of `CC(=O)Nc1ccc(S(=O)(=O)N2CCSCC2)cc1`, the inhibition is reported as 11.2%. Work on `CNC(=S)NNC(=O)c1sccc1OCc1ccccc1` yielded an inhibition of 20.4%. Compound `CCC(C)(C)n1nnnc1C(c1ccccc1OC)N1CCSCC1` (stereo not drawn) has an inhibition of 11.4%. `O=C(/C=C/Nc1ccccc1)c1cnc(-c2ccccc2)s1` gave an inhibition of 0.3%. For `Cc1ccc(NC(=O)CN2CCC3(O)CCCCC3C2c2ccc3c(c2)OCO3)c(C)c1` (stereo not drawn), the inhibition was 63.9% (active). `COc1ccc(Nc2nc(=O)[nH]nc2C)cc1` was tested, and the inhibition was 5%. Compound `Cc1ccc(CNC(=O)C2CCCN2C(=O)NCc2ccccc2)cc1` (stereo not drawn) has an inhibition of 0.7%. `Brc1ccc(C2=CC(c3ccco3)n3ncnc3N2)cc1` (stereo not drawn) showed an inhibition of 33%. For `O=C(c1ccccc1)N1CCN(c2ccc([N+](=O)[O-])c(NCc3ccco3)c2)CC1`, the inhibition was 82.3% (active). `CC1CCc2c(sc3c2C2=NS(=O)(=O)CCN2C=N3)C1` (stereo not drawn) was tested, and the inhibition was -10%. `CCN=C1SC(CC(=O)Nc2ccc(C)cc2)C(=O)N1CC` (stereo not drawn) showed an inhibition of 38.5%. With `CC(=O)c1ccc(-n2nnnc2SCC(=O)N2CCN(C(=O)c3ccco3)CC2)cc1` the inhibition was -3.8%. In the case of `C/C(=C\C(=O)c1cccnc1)Nc1ccc(C)c(C)c1`, the inhibition is reported as 37.2%. Compound `Cc1noc(C)c1C(=O)N(CC(=O)NC1CCCC1)Cc1ccccc1F` has an inhibition of -7.6%. `Cn1c(CC(=O)Nc2ccccc2)nnc1SCC(=O)c1ccccc1` showed an inhibition of 33.2%. In the case of `Cc1ccc(-c2csc(NC(=O)Cc3cccs3)n2)cc1C`, the inhibition is reported as 10%. `Cc1cc(=O)cc(C)[nH]1` was tested, and the inhibition was 4.5%. Compound `COC(=O)Nc1ncc(CN2CCCCC2)s1` has an inhibition of -1.3%. Work on `CC(=O)N1C(=O)C2(Nc3ccccc3N2)c2ccccc21` yielded an inhibition of -7.6%. Work on `CN1/C(=C\C(=O)c2oc3ccccc3c2N)C(C)(C)c2ccccc21` yielded an inhibition of 47.9%. With `O=S(=O)(c1cnccc1N1CCN(/N=C/c2ccc(Br)cc2)CC1)N1CCCCC1` the inhibition was -12%. With `NC(=O)C1(N2CCCCC2)CCN(C(=O)c2ccc(C#Cc3ccccc3)o2)CC1` the inhibition was 71% (active). `CCC(C(=O)NCc1ccc(OC)cc1)n1nc(C)n2c(cc3occc32)c1=O` (stereo not drawn) was tested, and the inhibition was 58.8% (active). Work on `CC(=O)c1cccc(NC(=O)Nc2ccc(C)cc2)c1` yielded an inhibition of -13.3%. With `CSc1nc(O)c(Cc2ccccc2)c(=O)[nH]1` the inhibition was 26.1%. Work on `CC(C)c1ccc(N2CCN(C(=O)c3ccccc3NC(=O)/C=C(\C(=O)O)c3ccccc3)CC2)cc1` yielded an inhibition of 21.7%. `COc1ccc(-c2c3c(=O)n(C)c(=O)n(C)c3cn2-c2cccc(OC)c2)cc1` was tested, and the inhibition was -4%. Work on `N/C(=N\OC(=O)c1cc(-c2ccccc2)nc2ccccc12)c1ccncc1` yielded an inhibition of 29.8%. `CCOC(=O)c1c(C)nc(-c2ccccc2)nc1NC(=O)C(C)C` was tested, and the inhibition was 37.3%. Work on `Oc1ccccc1CNc1ncc(Br)cc1Br` yielded an inhibition of 39.4%. `COc1ccc(CN2CCCCC2C)cc1OC` (stereo not drawn) gave an inhibition of 3%. `CCN(CC)C(=O)CSC1c2ccccc2C(=O)N1c1ccccc1` (stereo not drawn) was tested, and the inhibition was 49.3%. With `CCC1SC2=NCCN2C1(O)c1ccc(Cl)cc1` (stereo not drawn) the inhibition was 94.6% (active). With `CCS(=O)(=O)N1CCN(C(=O)c2cccs2)CC1` the inhibition was 56.5% (active). With `COc1cc(N=Cc2c(O)[nH]c3ccccc23)cc(OC)c1OC` the inhibition was 63.9% (active). Compound `CC1(C)Oc2ccc(C(=O)N3CCOCC3)cc2N(CC(=O)Nc2ccccc2)C1=O` has an inhibition of 30.3%. For `Cc1ccc(-n2c(C)cc(/C=C(\C#N)C(=O)NCC3CCCO3)c2C)cc1` (stereo not drawn), the inhibition was 31.5%. `COc1ccc(OC)c(NC(=O)c2cnn(-c3ccccc3Cl)c2NC(=O)c2ccco2)c1` showed an inhibition of -0.9%. In the case of `Cc1nc2cc(NC(=O)CSc3nc4c(C)cccc4cc3C#N)ccc2s1`, the inhibition is reported as 6.7%. `Cc1nc2ccccc2c2oc(C(=O)NCC3CCCO3)cc12` (stereo not drawn) was tested, and the inhibition was -8.4%. `Fc1ccc2nc(N3CCCCC3)sc2c1` gave an inhibition of 39.9%. `COc1ccc(-n2c(SCC(=O)Nc3ccc4c(c3)OCO4)nnc2C(C)N2CCCCC2)cc1` (stereo not drawn) showed an inhibition of 16.9%. With `Cc1nc2c(c(=O)n1Cc1ccco1)c1nc3ccccc3nc1n2Cc1ccccc1` the inhibition was 3%. `Cc1nc(Cl)c2oc3ccccc3c2n1` gave an inhibition of 49.8%. In the case of `COc1cc(C(=O)OC(C)C(=O)NCC2CCCCC2)cc(NC(=O)c2ccco2)c1OC` (stereo not drawn), the inhibition is reported as 38.3%. `Cc1cc(C(F)F)n2nc(C(=O)Nc3ccc(S(=O)(=O)NC45CC6CC(CC(C6)C4)C5)cc3)nc2n1` gave an inhibition of 21.2%. In the case of `Cc1cccc(NC(=O)N(Cc2cc3cc(C)cc(C)c3[nH]c2=O)CC2COCCO2)c1` (stereo not drawn), the inhibition is reported as 76.8% (active). `CC1=NCCN1S(=O)(=O)c1ccc(Br)c(C)c1` showed an inhibition of 27.7%. `COc1ccc(CNC(=O)CCn2cccc2)cc1` gave an inhibition of 35%. Work on `Cc1ccc(CNC(=O)C2CCCN(S(C)(=O)=O)C2)cc1` (stereo not drawn) yielded an inhibition of 26.6%. Work on `Cc1c(C(=O)Nc2ccccc2Cl)oc2ccc(S(=O)(=O)N3CCC4(CC3)OCCO4)cc12` yielded an inhibition of 7.5%. `CC(=O)Nc1ccc(C(=O)CSc2nnc(Cc3ccccc3)o2)cc1` was tested, and the inhibition was 16.6%. In the case of `CC(C)(C)NC(=O)NC(=O)COC(=O)Cn1c(C(F)(F)F)nc2ccccc21`, the inhibition is reported as 54.6% (active). For `COc1ccc(N(CC(=O)N/N=C/c2cccs2)S(=O)(=O)c2ccc(OC)c(OC)c2)cc1`, the inhibition was 99.3% (active). For `CCN(CC)C(=O)C1CCC(C)(C(=O)O)C1(C)C` (stereo not drawn), the inhibition was -4.4%. In the case of `Cc1cccn2c(=O)c3cc(C#N)c(=O)n(CCCN4CCOCC4)c3nc12`, the inhibition is reported as 61.4% (active). `COc1ccc2[nH]c3c(=O)n(Cc4ccco4)cnc3c2c1` was tested, and the inhibition was 21.8%. `Cc1ccc(C2=NN(C)c3nc4ccccc4n3C2)cc1` was tested, and the inhibition was 12.8%. `c1ccc(-c2nnc3n2NC(c2ccc4c(c2)OCO4)S3)cc1` (stereo not drawn) gave an inhibition of 28.9%. Compound `O=C(O)CCCC(=O)Nc1ccccc1-n1ccnc1` has an inhibition of -4.7%. With `Cc1cc(C(=O)OCC(=O)c2c(N)n(C)c(=O)n(C)c2=O)c(C)o1` the inhibition was 7.9%. `CCCCCCn1c(SCC(=O)c2ccccc2)nc2c1c(=O)[nH]c(=O)n2C` was tested, and the inhibition was -16.1%.
